# Data published in PubChem BioAssay AID596 (National Center for Advancing Translational Sciences (NCATS), 2007).
# Screen size: about 71,000 compounds; about 1,400 (2%) were called active. Inconclusive results (about 3%) are left out. Only a selection was taken, and actives are over-represented in it overall. Values without a mark were called inactive. The call rests on the fitted dose curve; in most records, active means well fitted curve in the direction sought with a large enough effect; inconclusive means small, poorly fitted or top-dose-only effect; inactive means no such curve, though single readings can be large or run the other way.
# Target: Microtubule-associated protein tau (Homo sapiens) (UniProt P10636)
# Assay: qHTS Assay for Tau Filament Binding;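 further: actives lower thioflavin S fluorescence by blocking filaments or displacing dye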
# Settings: recombinant tau filaments, thioflavin S fluorescence, 15 h, filaments grown with octadecylsulfate alongside compound; series mostly up to 57.1 µM; activity change, negative = inhibition: at the top concentration
# Source text: NIH Molecular Libraries Screening Centers Network [MLSCN]
# NIH Chemical Genomics Center [NCGC]
# Assay Provider: Jeffrey A. Kuret, Ohio State University
# Tau monomers form filaments in vitro in the presence of anionic detergents or fatty acids. The dye Thioflavine S (ThS) binds to tau filaments and upon binding, increases in fluorescence several fold. Small molecules that displace ThS binding or prevent filament binding are identified by a reduction in ThS fluorescence. This assay used histidine-tagged, recombinant human tau protein containing the products of exons 2, 3, and 10 that was provided by Jeff Kuret, Ohio State University. To form filaments, 1 uM tau was incubated with 30 uM sodium octadecylsulfate (ODS) in reagent buffer (10 uM thioflavine S, 5 mM 1,4-dithioerythreitol (DTT), 100 mM sodium chloride, 10 mM HEPES pH 7.4) for 15 hrs at 37 C.
# NCGC Assay Protocol Summary:
# Assay Steps. Two uL/well of 2 uM tau in reagent buffer (10 uM thioflavine S, 5 mM DTT, 100 mM sodium chloride, 10 mM HEPES pH 7.4) was dispensed into solid black 1536-well plates. Twenty-three nL compound was transferred to the assay plate after which 2 uL/well of 60 uM ODS in reagent buffer was dispensed for a final assay volume of 4 uL /well. Following 15 hours of incubation at 37 C, fluorescence was detected by an Envision (Perkin Elmer) using 450/8 nm excitation and 510/23 nm emission.
# Keywords: NIH Roadmap, MLSCN, MLI, MLSMR, qHTS, NCGC, Alzheimer's disease, Neurofibrillary lesions, tau, tubulin assembly, microtubule stability, cytoskeletal integrity, fibrillization, thioflavin dyes, Amyloidgenic
# On the % scale 0 is the no-effect control and ±100 the full control effect; potency means the concentration at half of the fitted maximal effect.
# Microtubule-associated protein tau (Homo sapiens), sequence (P10636 whole entry, looked up): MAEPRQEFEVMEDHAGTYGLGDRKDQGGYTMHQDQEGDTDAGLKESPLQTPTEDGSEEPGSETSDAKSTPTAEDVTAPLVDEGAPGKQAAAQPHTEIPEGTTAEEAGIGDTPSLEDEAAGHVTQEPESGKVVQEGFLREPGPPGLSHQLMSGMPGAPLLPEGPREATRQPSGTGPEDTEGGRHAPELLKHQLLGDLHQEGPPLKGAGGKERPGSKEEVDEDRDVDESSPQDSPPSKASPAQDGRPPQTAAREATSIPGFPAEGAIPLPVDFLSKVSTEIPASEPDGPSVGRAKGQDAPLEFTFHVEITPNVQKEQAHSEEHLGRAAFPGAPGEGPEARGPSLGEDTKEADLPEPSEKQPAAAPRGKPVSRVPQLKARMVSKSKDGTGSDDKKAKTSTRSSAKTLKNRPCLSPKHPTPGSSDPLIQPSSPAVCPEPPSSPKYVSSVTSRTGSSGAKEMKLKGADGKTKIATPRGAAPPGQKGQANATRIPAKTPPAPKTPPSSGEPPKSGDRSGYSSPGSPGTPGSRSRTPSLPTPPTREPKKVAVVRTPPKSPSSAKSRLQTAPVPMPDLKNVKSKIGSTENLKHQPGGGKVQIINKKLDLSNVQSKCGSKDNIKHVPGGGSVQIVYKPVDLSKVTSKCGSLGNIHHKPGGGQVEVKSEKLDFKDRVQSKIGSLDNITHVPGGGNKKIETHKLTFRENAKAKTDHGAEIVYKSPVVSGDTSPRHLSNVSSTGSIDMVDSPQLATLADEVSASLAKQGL
Compound,"activity change, negative = inhibition",Potency
COC(=O)C1=C(C)NC2=C(C(=O)c3ccccc32)C1c1ccc(-c2ccc(C(=O)O)cc2)o1 (stereo unspecified),,25.1 µM (active)
N#Cc1ccc(COC(=O)Cn2nnc(-c3ccccc3)n2)cc1,-11.5%,
Cc1nc(C)c(C(=O)Nc2cccc(C)c2C)o1,,15.8 µM (active)
O=C(c1ccc2c(c1)N(Cc1ccc(F)cc1)C(=O)CS2)N1CCOCC1,-5.7%,
Cc1ccc(C2CC(c3cccc(Br)c3)n3nc(N)nc3N2)cc1 (stereo unspecified),-30%,
COC(=O)N1CCC2(CCCN(c3ccncc3)C2)CC1,19.9%,
CCCC(Cl)CCCC(Cl)CCC(Cl)CCC(Cl)CCC(Cl)CCCC(Cl)CCC (stereo unspecified),-0.1%,
Cc1cccc(Br)c1,0.5%,
COCCCNC(=O)CSc1nc2ccc(N3CCOCC3)cc2c(=O)n1CCc1ccccc1,-17.5%,
CC1CC(c2ccccc2)n2nc(NC(=O)c3cccs3)nc2N1 (stereo unspecified),7.4%,
Cc1nn2c(c1-c1ccccc1)N=C(c1ccco1)CC2c1ccccc1 (stereo unspecified),,10 µM (active)
C[C@]1(C(=O)NCCc2c[nH]c3ccccc23)C=C[C@@H](Cc2ccccc2)N1C(=O)c1ccccc1,78.2%,
Cc1cccc(NC(=O)C2CCN(S(=O)(=O)c3cccc4cccnc34)CC2)c1,1.5%,
CCC1(C)Cc2c(sc3nc4n(c(=O)c23)CCCS4)CO1 (stereo unspecified),-15.1%,
C/C(=C\c1ccco1)C1Nc2cccc3cccc(c23)N1,,15.8 µM (active)
Cc1ccc(C)n1C(Cc1ccccc1)C(=O)O (stereo unspecified),28.1%,
C[C@]12C=CC(=O)C=C1CC[C@@H]1[C@@H]2C(=O)C[C@@]2(C)[C@H]1CC[C@]2(O)C(=O)CO,-6.3%,
CN(C(=O)COc1ccccc1)c1nnc(-c2ccncc2)s1,-17.9%,
CCc1c(C)nc(N)n2c(SCC(=O)N3CCN(c4ccccc4)CC3)nnc12,1.5%,
COC(=O)C1(C)C=CC2(CCCCC2)N1C(C)=O (stereo unspecified),-2.6%,
COc1cc(-c2nn3c(-c4cccc(C)c4)nnc3s2)cc(OC)c1OC,38.8%,
O=C(CN1CCN(c2ccc(F)cc2)CC1)Nc1cccc(C(F)(F)F)c1,-3.8%,
C[N+](C)(C)CCCCCNCC12CC3CC(CC(C3)C1)C2,,31.6 µM (active)
CCC(C)(C(=O)NC1CCCC1)N(C(=O)CNC(C)=O)c1ccc(C)cc1 (stereo unspecified),-10.2%,
COc1ccc(C(=O)Nc2ccc3c(c2)OCO3)cc1OC,-6%,
CCCC(=O)Nc1ccc2c(c1)nc1n2CCSC1,-16.2%,

Compound,"activity change, negative = inhibition",Potency
CCCCCCN(C(=O)CCCCCN1C(=O)NC(c2ccc(C(F)(F)F)cc2)C(C(=O)OCc2ccccc2)=C1C)C(C(=O)NCCCC)c1ccc(OCC(=O)OC)c(C(=O)OC)c1 (stereo unspecified),72.4%,
O=C(c1csnn1)N1CCC2(CC1)CN(c1ncccn1)C2,-5.6%,
O=C(Nc1ccccc1)Nc1ccccc1C(=O)NCc1ccco1,-4.8%,
CCN(CC)C(=O)c1sc(NC(=O)c2ccco2)c(C#N)c1C,5.3%,
NC1(C(=O)OCc2ccccc2)CCCC1,6.1% [at 11.4 µM],
NC[C@@H]1O[C@H](O[C@@H]2[C@H](O[C@@H]3O[C@H](CO)[C@@H](COC[C@H]4O[C@@H](CN)[C@@H](O)[C@@H](O)[C@@H]4N)[C@@H]3O)[C@@H](O)[C@@H](N)C[C@H]2N)[C@@H](N)[C@H](O)[C@@H]1O,-1.7% [at 25.6 µM],
O=c1nc(N2CCOCC2)nc2n1CCO2,-11.4%,
CC(=O)N1CCC2(CC1)CCN(c1ccncc1)CC2,5.9%,
CCOc1ccccc1N=C1NC(=O)CS1,-6%,
O=NO,,inactive
CCn1c(COc2cccc(OC)c2)nnc1SCC(=O)N1CCOCC1,3%,
CCc1ccc2oc(-c3ccc(N)cc3)nc2c1,,25.1 µM (active)
Clc1cccc(-c2nc3nc4ccccc4nc3n2Cc2ccco2)c1,,15.8 µM (active)
CC(=O)Nc1cccc(Oc2cc(C#N)c(C#N)cc2N2CCOCC2)c1,-24.1%,
COc1ccc(N)c(C)c1,-6.8%,
COc1ccc(CNC(=O)c2cc3c(=O)n4ccccc4nc3n(CC3CCCO3)c2=N)cc1 (stereo unspecified),,2.51 µM (active)
COc1ccccc1CNc1nc(-c2c(C)noc2C)nc2ccccc12,91.2%,
CCc1ccc(CCC(=O)Nc2ccc(S(N)(=O)=O)cc2)o1,-6.1%,
CC[N+](C)(CC)CCC[n+]1c(-c2ccccc2)c2cc(N)ccc2c2ccc(N)cc21,,1.58 µM (active)
CCCC(=O)Nc1c(O)c2ccccc2[nH]c1=O,0.1%,
COc1ccc(COC(=O)c2n[nH]c3ccccc23)cc1F,18.2%,
CCOC(=O)Cn1c2c(c(-c3ccccc3OC)cc1=O)CCCC2,0.5%,
C[N+](C)(CCCCCC[N+](C)(C)CCCN1C(=O)c2cccc3cccc(c23)C1=O)CCCN1C(=O)c2cccc3cccc(c23)C1=O,,2 µM (active)
COc1ccc(N=Cc2c(O)[nH]c3ccccc23)cc1OC,,12.6 µM (active)
CCc1c(C)n([O-])c2c([n+]1=O)CCCCC2,-6.7%,
